Screens from PubChem.
HCV inh = HCV inhibition; Huh7.5.1 HCVcc-Cre infection, luciferase reporter, 44 h; Potency, µM (top dose mostly 41.8 µM), inactives show at the highest dose activity change, negative = inhibition, hits mostly inhibitors; actives 3.4% (n = 340,000); active means well fitted inhibition curve with a large enough effect; inconclusive means small, poorly fitted or top-dose-only effect, or another doubt; inactive means no such curve, though single readings can be large or run the other way; further: potency means the concentration at half of the fitted maximal effect; on the % scale 0 is the no-effect control and ±100 the full control effect
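Reporter virus HCVcc-Cre (~0.5 moi) infects cells exposed to compound; seeding density 1,000 cells/well with 4 h settling beforehand. Luminescence, 15 sec read, taken 44 h post-infection following a 15 min RT substrate incubation.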
Lassa entry inh = inhibitors of Lassa virus binding or cell entry | Lassa virus pseudotype entry inhibition, cell reporter | Potency, µM (top dose mostly 37.9 µM), for the others: at the top dose activity change, negative = inhibition, most hits filed as inhibitors | actives 1.2% (n = 300,000) | AID 540256; calls by dose curve; tested in HEK293 cells; further: potency means the concentration at half of the fitted maximal effect; on the % scale 0 is the no-effect control and ±100 the full control effect; nearly all actives have a fitted effect of over 50% in size
FMDV inh = blocks foot and mouth disease virus; FMDV antiviral cell-based qHTS; Potency, µM (series often up to 57.9 µM), without a hit: top-dose activity change, negative = inhibition, actives largely listed as inhibitors; actives 1.2% (n = 410,000); calls by dose curve; tested in HEK293T cells; further: read-out not given here; potency means the concentration at half of the fitted maximal effect; on the % scale 0 is the no-effect control and ±100 the full control effect; nearly all actives have a fitted effect of over 45% in size
Shiga inhibitor = Shiga toxin inhibition | inhibition, % at 38.7 µM | Vero cells, Shiga toxin protein synthesis inhibition reporter | actives 9.2% (n = 290,000); in the data active means inhibition mostly above about 28%, no sharp cut-off; inactive means mostly below about 43%; further: 0% is about no effect
CHX counter = counter-screen for Shiga toxin inhibitors: cycloheximide protein synthesis inhibition | cell reporter, cycloheximide protein synthesis inhibition counterscreen | max response, % | actives 12% (n = 300,000) | AID 2314; in the data active means max response mostly above about 13%, no sharp cut-off; inactive means mostly below about 14%; further: read at 38.3 µM for the half of the compounds with a filed dose; 0% is about no effect
Marburg entry inh = inhibitors of Marburg virus binding or cell entry | Potency, µM (highest dose often 37.8 µM), without a hit: at the top dose activity change, negative = inhibition, hits mostly inhibitors | Marburg virus pseudotyped entry inhibition, cell reporter | actives 1.8% (n = 300,000); calls by dose curve; tested in HEK293 cells; further: potency means the concentration at half of the fitted maximal effect; on the % scale 0 is the no-effect control and ±100 the full control effect
Active calls of the source: *; u = inconclusive; x = no result given; [ ] = dose if it differs, or a comment. Shown are actives, neighbours in structure and some others; about 13% of the full set was active somewhere.

SMILES | HCV inh | Lassa entry inh | FMDV inh | Shiga inhibitor | CHX counter | Marburg entry inh
CCC(C)NS(=O)(=O)c1ccc(OCC(=O)NCC2CCCO2)cc1 (centres undefined) | 4.6% | 11.2% | x | -8.1 | 1.4 | 1.2%
COc1cccc(/C=N/Nc2ccc([N+](=O)[O-])cc2)c1O | u | 10.3% | 18.9% | 76.4* | 32.9* | u
Cc1ccc(O)c(NC(=O)c2cc3nc4c(c(C(F)(F)F)n3n2)CCc2ccccc2-4)c1 | 6.2% | 13.8% | u | -1.0 | -2.0 | 3.9%
CCn1c2ccccc2c2cc(NC(=O)C(=O)N3CCOCC3)ccc21 | 11.2µM* | 6.3% | 53.0% | 85.6* | 35.2* | u
O=C(CSc1ccc(F)cc1)NC12CC3CC(CC(C3)C1)C2 | -6.2% | 21.3%[46.1 µM] | 4.6% | 39.2 | 37.4* | u
COc1ccc([C@H]2C[C@H](O)[C@@H](n3cc(C4CC4)nn3)CN2Cc2cccs2)cc1 | x | x | -11.5% | x | x | u
CCO[C@H]1OC(C(=O)NCc2ccccc2)=C[C@@H](C(C)(C)C)[C@@H]1CCCO | 1.2% | x | 2.8% | x | x | x
CC(=Nc1cccc(O)c1)c1sc2ccccc2c1O | 10.3% | 7.5% | x | 110.8* | 54.8* | 9.5%
Cc1cccc(OCc2ccc(-c3nc(C#N)c(NCc4cccnc4)o3)o2)c1 | x | 4.3%[46.1 µM] | -10.4% | x | x | u
N/C(=N\OC(=O)c1ccc2ccccc2c1)c1ccc(Br)cc1 | 2.4% | 9.9% | 18.7% | 18.6 | 6.1 | u
CCOC(=O)N1CCC(Nc2ccc3nnc(-c4ccccc4)n3n2)CC1 | 14.1µM* | x | u | -8.1 | -2.6 | x
Cc1ccccc1C(=O)c1cccn1CC(=O)NCc1ccc2c(c1)OCO2 | -26.3% | 23.7% | 62.2% | 50.9 | 22.9* | 13.3%
COc1ccc(-n2nc([N+](=O)[O-])c(=NCCc3ccccc3)n2O)cc1 | u | 16.4% | 8.1% | -7.6 | 14.8* | u
Cn1c(SCCSc2nnc(-c3ccccc3)n2C)nnc1-c1ccccc1 | x | x | x | 29.5 | -3.3 | 4.9%
O=C(CSc1nc2ccccc2[nH]1)N=Nc1c(O)[nH]c2ccccc12 | 10.4% | 18.5% | 13.0% | 0.0 | 16.7* | 7.3%
CCOc1ccc(/C=N/Nc2ccccc2)cc1 | -23.6% | x | 54.9% | 46.8* | 27.5* | x
CCCCc1nc2cc(C(=O)NCc3ccccn3)ccc2o1 | 9.2% | x | 23.3% | 46.7 | 10.2* | x
CCOC(=O)Cc1csc(NC(=O)c2ccc(F)cc2)n1 | -9.5% | x | -29.9% | 7.7 | 7.5 | x
NS(=O)(=O)c1ccc2nc(NC(=O)CS(=O)(=O)c3ccccc3)sc2c1 | 22.4% | x | 3.2% | -5.0 | -2.8 | x
C[C@@H]1CC2=C(C(=O)OC(C)(C)O2)[C@H](c2ccc(F)cc2)O1 | x | x | -23.2% | x | x | x
COc1ccc(NC(=O)c2c(NC(=O)CNCC(C)C)sc3c2CCC3)c(OC)c1 | 10µM* | u | -30.0% | 26.0 | 11.3 | u
CCn1cc(C(=O)NCC(C)C)c(=O)c2cc(F)c(N3CCN(C(=O)c4ccco4)CC3)cc21 | u | u | -14.7% | -4.3 | -2.1 | 1.1%[46.1 µM]
Cc1cccc(-c2nnc(SCCC(=O)O)o2)c1 | x | 1.26µM* | u | x | x | u
O=C(COC(=O)C1=COCCO1)Nc1cc(S(=O)(=O)N2CCCCC2)ccc1Cl | -17.6% | 3.0% | -16.6% | 16.2 | -0.6 | -38.3%[46.1 µM]
N/C(=N\OC(=O)c1ccc(Cl)c([N+](=O)[O-])c1)c1ccccn1 | u | u | 48.9% | 140.9* | 72.3* | 3.16µM*
SMILES | HCV inh | Lassa entry inh | FMDV inh | Shiga inhibitor | CHX counter | Marburg entry inh
O=C(CSc1ncnc2c1cnn2-c1ccccc1Cl)N1CCN(C(=O)c2ccco2)CC1 | -25.0% | u | 35.5µM* | -9.0 | -5.9 | -23.4%[46.1 µM]
Cc1c(C(=O)Nc2ccccc2Br)oc2ccc(S(=O)(=O)N3CCCCC3)cc12 | x | 29.3%[46.1 µM] | -5.0% | x | x | x
CC(Sc1nnnn1C)C(=O)Nc1ccc(N2CCOCC2)cc1 (centres undefined) | 16.8% | 6.5% | 18.7% | 27.8 | 7.2 | 26.2%
Cc1cc(Nc2ccccc2)c2c([N+](=O)[O-])cc(C)c(C)c2n1 | u | -12.2% | -17.6% | -3.0 | 2.1 | u
COCCCN1C(=O)C(=O)/C(=C(/O)c2ccc(S(=O)(=O)N3CCCCC3)cc2)C1c1ccc(O)cc1 (centres undefined) | 5.4% | 7.9%[46.1 µM] | 2.7% | -7.1 | -5.7 | 4.0%[46.1 µM]
O=C(Nc1ccccc1)Oc1ccc[nH]c1=O | 14.9% | x | 11.6% | 15.9 | 21.1* | x
CCCCOc1ccc(C(=O)NCC(=O)NCC(c2ccc(OC)cc2)N2CCOCC2)cc1 (centres undefined) | -10.9% | -5.7% | 12.0% | x | x | -1.5%
O=C(NCCc1ccccc1F)C1CCC(=O)N(Cc2ccccc2F)C1 (centres undefined) | -10.7% | x | 2.9% | 25.2* | 18.2* | x
Cc1c(C(=O)NCC2CCCO2)oc2c(Cl)cccc12 (centres undefined) | u | 6.3%[46.1 µM] | -4.5% | x | x | 15.5%
COc1cc(/C=C(\C#N)c2ccccn2)ccc1OCc1ccccc1 | u | 12.7% | 39.3% | 77.0* | 31.5* | 2.5%
COc1cc(N=c2ssnc2Cl)c(OC)cc1Cl | u | u | u | -9.1 | -1.7 | 16.4µM*
NS(=O)(=O)c1ccc(CNC(=O)c2cc(-c3ccccn3)nc3ccc(Cl)cc23)cc1 | -29.7% | 9.3% | -7.6% | -15.3 | -2.4 | 9.5%[46.1 µM]
Clc1ccc(-c2ccc(SCc3ccccn3)nn2)cc1 | -9.8% | 14.0% | 50.3% | 59.1* | 41.0* | -2.0%
CCn1c(C)csc1=NC(=O)c1ccccc1 | 3.0% | u | 37.1% | 33.7* | 28.8* | u
O=C(NC(=S)Nc1cccc(CO)c1)c1ccc(-c2ccccc2)cc1 | -3.9% | u | -12.0% | 64.0* | 25.0* | 4.2%
CC(=O)N(C)c1ccc(OCC(O)Cn2c(C)nc3ccccc32)cc1 (centres undefined) | 11.2µM* | u | u | -8.9 | -5.4 | u
COc1ccc(-c2nnc(SCC(=O)N3CCCC3)o2)cc1 | 3.8% | 0.5% | 45.4% | 66.6* | 32.5* | u
O=C(CCC(=O)N1CCOCC1)c1ccc(F)cc1 | 5.8% | -5.6% | 38.1% | 55.3* | 23.7* | -13.5%[46.1 µM]
COc1cc2oc(=O)cc(-c3ccc(-c4ccc(F)c(Cl)c4)cc3)c2c(OC)c1OC | 5.6% | x | -26.3% | -2.2 | 5.6 | x
COC(=O)CCSc1nc2sc3c(c2c(=O)n1Cc1ccccc1)CCC(C(C)(C)C)C3 (centres undefined) | x | -25.2%[46.1 µM] | 16.8% | x | x | x
COc1cc(C(=O)O)cc(NC(=O)c2ccco2)c1OC | -0.6% | 10.7% | -0.3% | -9.5 | -4.3 | 16.2%
COc1cccc(-c2sc3ccccc3c2-c2ccc(OCCN(C)C)cc2)c1 | 11.2µM* | x | u | x | x | x
CC1(O)CC(c2ccc(Cl)cc2)=NN1C(=O)c1ccc([N+](=O)[O-])cc1 (centres undefined) | u | -20.5% | u | 9.3 | 2.7 | -26.3%[46.1 µM]
CC1=C(C(=O)Nc2ccc([N+](=O)[O-])cc2)C(c2cccc(C(F)(F)F)c2)NC(=S)N1c1ccccc1 (centres undefined) | u | u | -15.8% | -14.1 | 0.9 | u
Oc1ccc(-c2csc(-c3ccccc3)n2)cc1O | 4.47µM* | -36.9% | 49.7% | 71.3* | 32.7* | -19.2%
